The text below walks through data of PubChem BioAssay (NCATS).

Several values for one entry are separate records, joined by “and”; a condition that tells them apart may be missing. Equal values may be shown once. Results filed as inconclusive are left out. Entries that show only a call come without a potency. More than one record can exist for a structure, and the calls need not agree. Activity calls are given as the source filed them. Unless noted, the call rests on the fitted dose curve; in most records, active means well fitted curve in the direction sought with a large enough effect; inconclusive means small, poorly fitted or top-dose-only effect, or another doubt; inactive means no such curve, though single readings can be large; an effect the other way counts as inactive or inconclusive.

One test is described as follows: Confirmation and Secondary Assay for Modulators of Hemoglobin Beta Chain Splicing at IVS2 654 locus (AID 910).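 Further: per-well total GFP intensity by laser scanning cytometry after 2-day treatment.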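 Further: potency means the concentration at half of the fitted maximal effect; potency of activators that raise GFP signal by restoring correct splicing.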 To be noted: HeLa EGFP-654 splicing reporter, GFP fluorescence, 48 h; series mostly up to 46.1 µM. An outline of the steps: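 HeLa cells stably carrying EGFP interrupted by mutant beta-globin IVS2-654 intron (CMV-driven) were treated with compound for 2 days at 37C; corrected splicing was scored as total peak GFP intensity per well (488 nm excitation, 500-520 nm emission).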
Turning to `CC(=O)[O][Hg][c]1ccccc1`, the Potency result is “inactive”. Still for that read-out and setting: the result for `COc1ccc(C(c2ccc(OC)cc2)C(Cl)(Cl)Cl)cc1` reads “inactive”; that for `CCCCCCCCCCCCCCCC[N+](C)(C)C`, “inactive”; that for `COC(C)(C)CCCC(C)C/C=C/C(C)=C/C(=O)OC(C)C` (stereo not drawn), “inactive”. For the compound `O=C1CCCN1CC#CCN1CCCC1`, the Potency result was “inactive”. In the case of `NCCc1c[nH]c2ccccc12`, the Potency result is “inactive”. The same measure, in the same setting: the result for `CCC(=O)OC1CCC2C3CCC4=CC(=O)CC[C@@]4(C)C3CC[C@]12C` (stereo partly drawn) reads “inactive”. For the compound `CC[C@@]1(O)C(=O)OCc2c1cc1n(c2=O)Cc2cc3ccccc3nc2-1`, the Potency entry is “inactive and 1 µM (active)”. In the case of `C#CC1(O)CCC2C3CCC4=CC(=O)CCC4(C)C3CCC21C` (stereo not drawn), the Potency entry is “inactive”. As for `NC(N)=NOCCC(N)C(=O)O` (stereo not drawn), the Potency entry was “inactive”.

Regarding `O=C(O)CCCOc1ccc(Cl)cc1Cl`, the Potency entry was “inactive”. Same read-out and setting: under `CC(Cc1ccc(O)cc1)NCC(O)c1cc(O)cc(O)c1` (stereo not drawn) stands “inactive”; under `Cc1nccc2c1[nH]c1ccccc12`, “inactive”; under `Cc1cc(O)ccc1Cl`, “inactive”.

Another test is described as follows: qHTS Assay for Identification of Small Molecule Agonists for Hypoxia Response Element Signaling Pathway (AID 914; active means well fitted activation curve with a large enough effect in the signal ratio, with a control signal flat, not every such curve was filed as active; the % refers to the signal ratio). To be noted: ME-180 (cervical carcinoma) HRE-bla reporter, beta-lactamase ratio, CoCl2, 17 h; stronger effect = higher value. An outline of the steps: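 Positive modulation of EC50 CoCl2-induced hypoxia response element signaling is measured in ME-180 cells with a beta-lactamase reporter. Compounds are titrated, incubation runs 17 hours, and %Activity derives from the blue/green ratio.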
In the case of `CC(C)Oc1cccnc1N(C)C1CCN(Cc2ccccc2)CC1`, the activation was -11.6% (inactive). Same read-out and setting: under `NCCc1c[nH]c2ccccc12` stands -27.7% (inactive); under `O=C(O)Cc1cnc[nH]1`, 7.21% (inactive). Same read-out and setting: under `NCCc1c[nH]c2ccc(O)cc12` stands 17.2% (inactive) and 2.69% (inactive).

A further test is described as follows: qHTS Assay for Identification of Small Molecule Agonists for Thrombopoietin (TPO) Signaling Pathway (AID 917). To be noted: TPO signaling pathway reporter cells, agonist qHTS; series mostly up to 38.5 µM. In short, it runs like this: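 Ba/F3 (mouse) + hTPO receptor + GpIIb-promoter luciferase; IL-3 withdrawn overnight; compound + 26 pM TPO (EC50), 24 hrs, 37 C, 5% CO2; Steadylite luminescence, 10 min RT.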
(In general: In qHTS, concentration-response curves come from the screen itself.)
`NCc1cc(=O)[nH]o1`: the outcome was inactive.

As to `Clc1cnc(Oc2ccc(Oc3ncc(Cl)cc3Cl)cc2)c(Cl)c1`, the call was inactive. As for `C[C@@H]1O[C@H](C[N+](C)(C)C)C[C@H]1O`, the compound was classed as inactive.

Consider `CC(=O)NCCc1c[nH]c2ccccc12`, for which the result was inactive. For `O=C(O)CC[N+](=O)[O-]`, the compound was classed as inactive.

For `CC(C)Oc1cccnc1N(C)C1CCN(Cc2ccccc2)CC1`, the call was inactive. Consider `O=C1CCCN1CC#CCN1CCCC1`, for which the result was inactive.

Regarding `NCCc1c[nH]c2ccccc12`, the result was inactive. On the same count and under the same terms, under `CCCN(CCC)[C@@H]1CCc2ccc(O)cc2C1` stands “inactive”; under `O=C(O)Cc1cnc[nH]1`, “inactive”; under `CC1=NN=C(c2ccc(N)cc2)c2cc3c(cc2C1)OCO3`, “inactive”. Still for that read-out and setting: under `NC(N)=NOCCC(N)C(=O)O` (stereo not drawn) stands “inactive”. Same read-out and setting: the result for `NCCc1c[nH]c2ccc(O)cc12` reads “inactive”; that for `CNCCc1c[nH]c2ccc(O)cc12`, “inactive”.

Regarding `CCCN1CCO[C@@H]2c3cc(O)ccc3OC[C@H]21`, the outcome was inactive.

As to `Cc1nccc2c1[nH]c1ccccc12`, the call was inactive. Same read-out and setting: the result for `CCCN1CCC[C@H](c2cccc(O)c2)C1` reads “inactive”; that for `C[C@]12N[C@H](Cc3ccccc31)c1ccccc12`, “inactive”; that for `NC(=NCCC[C@H](N)C(=O)O)N[N+](=O)[O-]`, “inactive”. Still for that read-out and setting: under `Cn1cnc(CCN)c1` stands “inactive”.
